In PubChem BioAssay (NCI):
“And” between values parts separate entries of the source, which are not always exact repeats. Equal entries are not always repeated. The panel holds about 79,000 compounds, 15% with a hit somewhere; the sample as a whole holds those more often. The source made the active and inactive calls. No stated cut-off is given here; in the data, active means growth inhibition above about 70%; inactive means the rest.

Columns and labels:
[1] = NCI Yeast Anticancer Drug Screen. Data for the rad50 strain (AID 155);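 further: 0% = growth of vehicle-only cultures of the same strain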; settings: S. cerevisiae rad50 strain growth inhibition; at 50.0 µM; active compounds read high
How it was run: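 Inhibition values express reduced yeast growth in compound-treated cultures relative to vehicle-treated controls.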

[2] = NCI Yeast Anticancer Drug Screen. Data for the mec2-1 strain (AID 157); settings: S. cerevisiae mec2-1 strain, at 50.0 µM, active compounds read high
How it was run: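 Test agents were screened against the mec2-1 yeast strain, with defined DNA repair or cell cycle alteration. Growth was scored as inhibition against vehicle-only controls.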

[3] = NCI Yeast Anticancer Drug Screen. Data for the sgs1 mgt1 strain (AID 161);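 further: 0% = growth of cultures given vehicle only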; settings: S. cerevisiae sgs1 mgt1 strain, at 50.0 µM, active compounds read high
How it was run: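 Mutant yeast exposed to compound; growth scored against vehicle-only wells.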

[4] = NCI Yeast Anticancer Drug Screen. Data for the cln2 rad14 strain (AID 165);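 further: 0% = growth equal to vehicle treated cultures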; settings: S. cerevisiae cln2 rad14 strain, at 50.0 µM, active compounds read high
How it was run: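 Growth of compound-exposed yeast (cln2 rad14 genotype) measured and expressed as inhibition relative to vehicle.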

[5] = NCI Yeast Anticancer Drug Screen. Data for the bub3 strain (AID 167); settings: S. cerevisiae bub3 mutant strain, at 50.0 µM, active compounds read high
How it was run: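 Steps: expose the mutant yeast strain to compound; grow alongside vehicle-treated cultures; measure growth; express inhibition against the vehicle cultures.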

[6] = NCI Yeast Anticancer Drug Screen. Data for the mlh1 rad18 strain (AID 175); settings: S. cerevisiae mlh1 rad18 strain growth inhibition; at 50.0 µM; active compounds read high
How it was run: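 In this whole-cell yeast screen, a strain with altered DNA damage repair is challenged with compound, and its growth is measured against matched vehicle-treated controls.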

Measured: growth inhibition

CC(=O)NNC(=O)C(Cl)Cl
inactive: [1] 5.45% | [2] -3.75% | [3] 8.45% | [4] 8% | [5] 4.15% | [6] 25.4%

Cc1csc(N/C(=N/[N+](=O)[O-])N(C)C)n1
inactive: [1] -35.5% | [2] 0.65% | [3] -9.15% | [4] -10.8% | [5] 2.1% | [6] -3.7%

O=C(CF)NCCCl
inactive: [1] -3.45% | [2] -8.8% | [3] -1.65% | [4] 9.5% | [5] 9.65% | [6] 1.45%

CCCC[As](=O)(O)C(C)C
inactive: [1] 5% | [2] 9.25% | [3] 2.5% | [4] 16% | [5] 6.95% | [6] 14.1%

C[N+]1(C)CCN(c2ccccc2)CC1
inactive: [1] 18.9% | [2] -29.6% | [3] -12.5% | [4] 14.2% | [5] -8.9% | [6] -5.35%

[CH3][Sn]([CH3])([CH3])[O]C(=O)C(O)c1ccccc1 (centres undefined)
inactive: [1] 11.6% | [2] -7.7% | [3] 5.1% | [4] 9.4% | [5] -0.05% | [6] -2.3%

NC(N)=NCCCCCCCCCCN=C(N)N
inactive: [1] 0.45% | [2] -20.2% | [3] -6.05% | [4] 8.4% | [5] -2.35% | [6] -10.3%

[N-]=[N+]=NP1(=O)OC(c2ccccc2)=CCN1c1ccccc1 (centres undefined)
inactive: [1] -9.2% | [2] -9.5% | [3] -8.45% | [4] 20.7% | [5] 8.65% | [6] -4.1%

CSCCC(N)C(=O)O (centres undefined)
inactive: [1] -50.4% and -3.35% | [2] 9.55% and -25.1% | [3] -6% and -7.65% | [4] -27.8% and -1% | [5] 32.4% and -11.6% | [6] -103% and -2.65%

COc1cc2c(cc1O)CC1CC(=O)CCN1C2 (centres undefined)
inactive: [1] -3.4% | [2] 4.5% | [3] -12.1% | [4] -6.85% | [5] -10.8% | [6] -0.75%

Cc1cc(N(C)CCCl)ccc1N=Nc1ccccc1C(=O)O
inactive: [1] 36.5% | [2] 10.8% | [3] 36.8% | [4] 6% | [5] 23.4% | [6] 18.8%

CCNP(=S)(OCC)OCC
inactive: [1] -9.2% | [2] 3.15% | [3] 5.05% | [4] -3.9% | [5] -2.7% | [6] -4%

O=C(O)C1C2C=Cc3ccccc3C21 (centres undefined)
inactive: [1] 4.5% | [2] 2.9% | [3] -11.3% | [4] -26.6% | [5] -6.2% | [6] 6.45%

CO[C@H]1Nc2c(ccc(C)c2O)C(=O)N2C=C(/C=C/C(N)=O)C[C@@H]12
active: [1] 89.2% | [2] 91.5% | [3] 90% | [4] 90.2% | [5] 90.3% | [6] 87.3%

O=C1C(C(Nc2ccccc2)c2ccccc2)=C([O-])c2ccccc21.O=C1C(C(Nc2ccccc2)c2ccccc2)=C([O-])c2ccccc21.[Cu+2] (centres undefined)
inactive: [1] -12% | [2] -1.5% | [3] -10.2% | [4] 10.5% | [5] 4.75% | [6] -0.65%

CCC1(/C(C)=C/C(C)C)C(=O)NC(=O)NC1=O
inactive: [1] 15.8% and 16.3% | [2] 12.8% and 4.6% | [3] 1% and 6.15% | [4] 8.8% and -11.4% | [5] 4.65% and 2.35% | [6] 4.15% and 5.05%

COCCCNP(=O)(OC(C)C)OC(C)C
inactive: [1] 0.75% | [2] 0.85% | [3] 8.6% | [4] 5.8% | [5] 9.2% | [6] 14.8%

ClCCN(CCCl)c1ccc(/C=N/Nc2ccnc3ccccc23)cc1
active: [1] 96.2% | [2] 96.3% | [3] 96.8% | [4] 96.5% | [5] 87.2% | [6] 88.8%

CCN1C(=O)C(=C/C=C/c2ccc([N+](=O)[O-])cc2)C(=O)N(CC)C1=S
inactive: [1] 8.55% | [2] 9.95% | [3] 19.1% | [4] 19.9% | [5] 18.6% | [6] 18.1%
